A selection: hits, their analogues and other compounds. The true share with any hit is near 7.5%.
KinaseGlo FLuc: Counterscreen for Luciferase (Kinase-Glo TM) Inhibition; Potency, µM (doses to about 38.3 µM), inactives show at the top dose activity change, negative = inhibition, actives largely listed as inhibitors; Kinase-Glo luciferase, ATP luminescence, 8 min; AID 1379, 2008; hit rate 0.28% among 200,000; further: on the % scale 0 is the no-effect control and ±100 the full control effect; nearly all actives have a fitted effect of over 60% in size
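Compounds were added to a substrate mix at pH 7.2 (50 mM imidazole, 10 uM ATP, within the enzyme's linear range), followed by Kinase-Glo detection reagent; luminescence was measured after 8 minutes at ambient temperature.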
FLuc counter: qHTS profiling assay for firefly luciferase inhibitor/activator using purifed enzyme and Km concentrations of substrates (counterscreen for miR-21 project) | hit rate 6.9% among 360,000 | Luciferin 4-monooxygenase (Photinus pyralis), P08659 | Potency, µM (doses to about 57.5 µM), without a hit: at the highest dose activity change, negative = inhibition, actives largely listed as inhibitors | purified FLuc, Km substrates, luminescence inhibition;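 further: plate controls were vehicle for no effect and reference inhibitor for full effect; nearly all actives have a fitted effect of over 55% in size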
Target sequence (P08659 whole entry, looked up): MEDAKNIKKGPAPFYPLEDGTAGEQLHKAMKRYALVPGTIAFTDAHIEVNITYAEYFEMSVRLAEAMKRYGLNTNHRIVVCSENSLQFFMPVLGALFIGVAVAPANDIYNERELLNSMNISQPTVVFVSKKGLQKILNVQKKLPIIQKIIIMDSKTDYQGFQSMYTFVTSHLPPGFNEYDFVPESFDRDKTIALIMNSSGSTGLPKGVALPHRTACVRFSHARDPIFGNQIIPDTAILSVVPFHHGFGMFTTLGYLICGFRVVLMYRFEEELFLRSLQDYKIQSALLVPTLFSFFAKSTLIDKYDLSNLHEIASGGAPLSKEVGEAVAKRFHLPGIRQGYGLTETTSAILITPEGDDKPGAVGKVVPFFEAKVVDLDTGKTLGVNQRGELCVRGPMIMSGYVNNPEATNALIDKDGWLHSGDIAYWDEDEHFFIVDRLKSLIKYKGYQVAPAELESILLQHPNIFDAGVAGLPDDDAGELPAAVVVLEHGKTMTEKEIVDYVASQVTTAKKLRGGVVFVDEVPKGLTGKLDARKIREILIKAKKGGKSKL
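Biochemical qHTS of compounds, final roughly 60 µM downward over six points, against 10 nM purified firefly luciferase using Km concentrations of substrates (10 uM D-luciferin, 10 uM ATP) in Tris acetate pH 7.5 buffer; luminescence output.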
NPC1 prom act: qHTS Assay for NPC1 Promoter Activators | hit rate 2.4% among 320,000 | AID 485313, 2010 | Huh7 NPC1 promoter luciferase reporter, 24 h | Potency, µM (highest dose often 9.22 µM), for inactives: at the top dose activation, most hits filed as activators; further: % of control where 0% means no effect; nearly all actives have a fitted effect of over 60% in size
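Compounds in DMSO were transferred onto Huh7 NPC1-luciferase reporter cells pre-incubated 2 h; after 24 h at 37 °C, Amplite reagent was dispensed and luminescence recorded 10 min later.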
SMN2 splice enh: qHTS Assay for Enhancers of SMN2 Splice Variant Expression; HEK293 SMN2-luciferase splicing reporter, luminescence, 30-36 h; Potency, µM (highest dose often 46.1 µM), for the others: top-dose activity change, positive = activation, hits mostly activators; hit rate 2.8% among 210,000; further: % of control where 0% means no effect; nearly all actives have a fitted effect of over 55% in size
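HEK293 cells carry an SMN2 minigene-luciferase reporter in which exon 7 inclusion puts luciferase in frame. Cells were seeded at 2000 cells/well, attached for 10-12 hours, then exposed to compounds for 30-36 hours at 37C before ONE-Glo luminescence.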
Rab9 prom act: qHTS Assay for Rab9 Promoter Activators; Huh7 Rab9 promoter-luciferase reporter, luminescence, 24 h; Potency, µM (highest dose often 9.22 µM), inactives show at the top dose activation, negative = inhibition, usual class: activators; hit rate 2.8% among 320,000; AID 485297, 2010; further: % of control where 0% means no effect; nearly all actives have a fitted effect of over 60% in size
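Using Huh7 cells stably transfected with Rab9 promoter–luciferase, compounds were incubated 24 h at 37 °C, 5% CO2; luciferase luminescence was read 10 min after reagent addition.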
ELG1 genotox: qHTS screen for small molecules that induce genotoxicity in human embryonic kidney (HEK293T) cells expressing luciferase-tagged ELG1; HEK293T ELG1-luciferase reporter, luminescence, 16 h; Potency, µM (titrated, usually from 46 µM), without a hit: top-dose activity change, positive = activation, hits mostly activators; hit rate 1.3% among 330,000; further: % of control where 0% means no effect; nearly all actives have a fitted effect of over 60% in size
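Genotoxic stress is detected as increased luminescence from luciferase-tagged ELG1 in HEK293T cells, measured with ONE-Glo after a 16 hr treatment at 37 °C.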
Numbers without * were called inactive; ? = inconclusive; nt = not tested or not shown; [ ] = remark or other dose. The call rests on the fitted dose curve; in most records, active means well fitted curve in the direction sought with a large enough effect; inconclusive means small, poorly fitted or top-dose-only effect, or another doubt; inactive means no such curve, though single readings can be large; an effect the other way counts as inactive or inconclusive. Potency means the concentration at half of the fitted maximal effect.

SMILES | KinaseGlo FLuc | FLuc counter | NPC1 prom act | SMN2 splice enh | Rab9 prom act | ELG1 genotox
O=C(Nc1cccc(NC(=O)c2cccc([N+](=O)[O-])c2)n1)c1cccc([N+](=O)[O-])c1 | nt | -13% | -2% | nt | 0% | ?
CC(C)c1ccccc1NC(=O)CN(c1ccccc1)S(=O)(=O)N(C)C | nt | 0% | nt | 0% | nt | nt
O=C(O)/C=C/c1ccc([N+](=O)[O-])o1 | 7% | 3% | -4% | 6% | -4% | 0%
Cc1ccc(C(=O)COC(=O)c2cccc(NC(=O)c3ccc([N+](=O)[O-])cc3[N+](=O)[O-])c2)cc1 | -8% | 0.11µM* | 0.4µM* | ? | 1.4µM* | ?
COc1ccc2c(CC(=O)Nc3ccc(OC)c(S(=O)(=O)N4CCOCC4)c3)coc2c1 | -4% | 17µM* | 2% | 3% | -1% | 14%
COc1ccc(C(=O)N/N=C(\C)c2ccccn2)cc1OC | nt | ? | -5% | nt | -30% | ?
CCc1cc(CNC(=O)C2CCC(=O)N(Cc3cccc(F)c3)C2)on1 (stereo not drawn) | nt | -2% | -4% | nt | 3% | 10%
Cc1ccc(Cn2c(C3CCCN3c3nc(C)cs3)nc3cc(C(F)(F)F)ccc32)cc1 (stereo not drawn) | nt | 0% | -3% | nt | -5% | -7%
CCOC(=O)c1ccc(NS(=O)(=O)c2ccc(Br)s2)cc1 | nt | ? | nt | -11% | nt | nt
N#CC1(NC(=O)COc2cccnc2[N+](=O)[O-])CCCCC1 | nt | 3% | -2% | nt | -8% | 2%
NC(=O)Cc1nc(-c2ccc(F)cc2)cs1 | nt | -2% | 4% | nt | 13% | 7%
COc1ccc(CCN(C)C(=O)c2cc(=O)c3ccccc3o2)cc1OC | nt | -7% | 1% | nt | 2% | 3%
Cc1cc(/C=C2/SC(=O)N(CC(=O)N3CCOCC3)C2=O)c(C)n1-c1ccccc1F | -3% | 0.38µM* | 3.5µM* | 11µM* | 1.6µM* | ?
O=C(Nc1nc2ccccc2c(=O)s1)c1ccco1 | nt | 15µM* | -2% | nt | -13% | 0%
Cc1ccc2ccccc2c1NC(=O)c1ccco1 | nt | -2% | -10% | nt | -27% | -1%
CCOC(=O)C1CCCN(C(=O)CNC(=O)c2ccc(Br)o2)C1 (stereo not drawn) | nt | nt | nt | nt | nt | 0%
Cc1nn(C(=O)c2cccs2)c(N)c1-c1ccccc1 | 1% | 4.3µM* | ? | ? | ? | ?
CCn1cc(C(=O)N[C@H](C(=O)NCCO)C(C)C)c(=O)c2cc3c(cc21)OCO3 | nt | 2% | 0% | nt | 0% | -5%
COc1ccc(OCc2cc(C(=O)NCc3nc(C)cs3)no2)c(Cl)c1 | nt | 13µM* | ? | nt | ? | ?
Cc1nc(-c2ccccc2)sc1-c1ccn[nH]1 | -3% | 1.5µM* | 1.4µM* | 7.9µM* | 2.8µM* | 2.6µM*
O=C(O)c1ccc(/C=N/Nc2cccc(C(F)(F)F)c2)cc1 | 0% | 21µM* | 2.8µM* | 10µM* | 2.5µM* | ?
CN1CCN(C(=O)c2ccccc2NC(=O)c2cccc(Cl)c2)CC1 | nt | 6% | 3% | nt | 3% | 4%
COc1ccccc1N1CCN(c2csc3ccccc3c2=O)CC1 | nt | 11µM* | nt | nt | nt | nt
CCC(C)c1ccc(NC(=O)Nc2cccnc2)cc1 (stereo not drawn) | nt | 1.7µM* | 1.8µM* | nt | 4.5µM* | ?
Cc1c(C)c2ccc(OCC(=O)Nc3ccccc3C(N)=O)cc2oc1=O | nt | -1% | 3% | nt | 18% | 16%
SMILES | KinaseGlo FLuc | FLuc counter | NPC1 prom act | SMN2 splice enh | Rab9 prom act | ELG1 genotox
O=C(Cn1c(NCCCO)nc2ccccc21)c1ccc(F)cc1 | nt | 1% | -5% | nt | 2% | 0%
CC(C)c1ccc(OC(=O)c2cc(-c3ccc4c(c3)OCCO4)on2)cc1 | nt | -19% | nt | nt | nt | nt
COC(=O)C1OC(=O)C2OC23[C@]2(C)C(O)CC4C(C)(C)C(OC(C)=O)CC(OC(C)=O)[C@@]4(C)C2CC[C@@]13C (stereo partly drawn) | -1% | nt | nt | -9% | nt | nt
CCc1ccc(Nc2n[n+](-c3ccccc3)c(/C=C/c3ccccc3)s2)cc1 | nt | 12µM* | 1% | nt | -2% | -7%
Cc1cccc(-c2cc3nc4c(c(N5CCOCC5)n3n2)CCCC4)c1 | -7% | 2.4µM* | ? | -19% | ? | ?
N/C(=N\OC(=O)CCCc1ccccc1)c1ccc(Br)cc1 | nt | 5% | -4% | nt | -9% | 15%
C=CCOC(=O)N[C@@H](c1cccs1)C(C(C)=O)C(C)=O | 0% | nt | nt | -5% | nt | nt
CCNC(=O)CCCOc1ccc(Cl)cc1Cl | -1% | ? | 3% | 4% | 6% | ?
COc1cccc(CNC(C)(C)CO)c1OCc1ccc(Cl)cc1 | -2% | 6% | -2% | -17% | -5% | -8%
O=C1C(Cl)=C(NCC2CCCO2)C(=O)N1CCc1ccccc1 (stereo not drawn) | 0% | 15µM* | ? | 13µM* | ? | ?
O=C(NC(=S)Nc1cccc(NC(=S)NC(=O)c2ccco2)n1)c1ccco1 | 2% | -4% | 1% | -6% | 2% | 4%
O=C(O)c1c2c(nc3ccccc13)/C(=C/c1ccc(OC(F)F)cc1)CCC2 | nt | 12µM* | ? | nt | ? | ?
O=C(CSc1nc2ccccc2s1)N/N=C/c1ccc(C(=O)O)cc1 | 2% | 27µM* | -1% | 12% | -2% | 1%
O=C(O)c1ccc(/C=N/O)cc1 | nt | 0% | -5% | nt | -1% | 1%
O=C(CSc1ccccc1)Nc1ccc2c(c1)OCCO2 | nt | 2.4µM* | 0.89µM* | nt | 0.63µM* | 1.6µM*
CCCCc1ccc(NC(=O)CSc2nc(=O)n(CCCN3CCOCC3)c3c2CCC3)cc1 | nt | -15% | -4% | nt | 2% | -6%
O=S(=O)(c1ccc(Cl)s1)N1CCCc2cccc(O)c21 | 2% | 11µM* | ? | 9% | 4µM* | 17%
Clc1ccc(-c2csc(N3CCSCC3)n2)cc1 | 3% | 12µM* | 1% | 14% | 23% | ?
Cc1ccc2c(c1)Cc1nc3ccccc3nc1-2 | 8.9µM* | 1.1µM* | 4% | ? | ? | -2%
Cc1oc(-c2ccc(-c3ccccc3)cc2)nc1CN1CCN(CC(=O)N(C)C)CC1 | -3% | 5.4µM* | ? | nt | ? | ?
O=C(CNc1cccc2ccccc12)N/N=C/c1ccc[nH]1 | nt | -2% | -37% | nt | -44% | 7%

Screens from PubChem.
